Results reported in ChEMBL document CHEMBL3988442, “University of Dundee, Small-Polar-MMV Screening Library” (2021).
Hit rate of the full screen: of about 38,000 compounds, about 1,200 (3.2%) showed an effect of 50% or more. The median lay at about -58%. What follows is part of a selection rich in strong results, with near analogues and random picks from the rest.

tested on: Plasmodium falciparum; experiment: Calibr Malaria Delayed Death Assay SOP; format: functional, organism-based; set-up: scale not given: in the data most compounds retested in dose-response had high values; conditions: concentration 4.99e-06 (unit not given; other assays of the set use mol/L)

| SMILES | Percent Effect |
| --- | --- |
| COc1ccc(CNc2c(N3CCN(C)CC3)c(=O)c2=O)cc1 | -162.8% |
| Cc1ncsc1C(=O)OCC1CCN(c2ccccc2)C1 (centres undefined) | 9.637% |
| Cc1nccn1CCCn1c(=O)cnc2ccccc21 | -30.97% |
| N#Cc1ccccc1CN1CCc2sccc2C1 | -109.2% |
| COC[C@]1(O)CCN(Cc2c[nH]c(CC3CCCC3)n2)CC1(C)C | 15.86% |
| O=C(c1cnn(-c2ccccc2Cl)c1)N1CCN(CCO)CC1 | -76.86% |
| CN1CCCC1CCn1ccnc1-c1ccc2ccccc2n1 (centres undefined) | 54.89% |
| Cc1cc(N2CCC3(CCCN(C4CCOCC4)C3=O)C2)ccn1 (centres undefined) | -85.7% |
| Cc1cc(CNC(=O)NCc2cccs2)no1 | -38.54% |
| COC1CN(C(=O)Cc2cccs2)CCC(=O)N(C)c2ccccc21 (centres undefined) | -19.51% |
| Cc1nc(CN2CCCC(N(C)Cc3c(C)noc3C)C2)no1 (centres undefined) | 57.32% |
| CCS(=O)(=O)N1Cc2ncn(CC3CC3)c2C(COCC2CC2)C1.O=C(O)C(F)(F)F (centres undefined) | -83.39% |
| CCN(Cc1csc(C)n1)c1cccc(CO)c1 | -39.75% |
| CC(C)C(=O)N1CCC2(CCN2CC2CC2)C1.O=C(O)C(F)(F)F (centres undefined) | -79.93% |
| CSc1ccc(-c2nc(CN3CCC(CN)C3)c(C)o2)cc1 (centres undefined) | 88.32% |
| Cc1ccccc1-c1noc(CN2CCn3c(nnc3C3CC3)C2)n1 | 50.31% |
| COCCN1CCC(NCc2cccnc2)C1 (centres undefined) | -54.93% |
| CCCc1nc(CN(CC)Cc2ccoc2)no1 | -101% |
| CN(C)C(=O)CN1CCC2(COCc3cnc(N4CCOCC4)nc32)C1.O=C(O)C(F)(F)F (centres undefined) | 13% |
| CN(Cc1ccco1)Cc1cncc2c1CCN(S(C)(=O)=O)C2.Cl.Cl | -71.86% |
| Cc1nccn1CCCN1CCC(c2nccn2CC2CCC2)CC1 | -43.9% |
| COCCN1CCC2(CC1)CC(N1CCOCC1)c1cc(C)ccc12.O=C(O)C(F)(F)F.O=C(O)C(F)(F)F (centres undefined) | -78.91% |
| NC(=O)CN(Cc1ccc(Br)cc1)C(=O)c1cccnc1 | -140.6% |
| CNS(=O)(=O)c1cccc(C(C)NCc2ccccc2)c1 (centres undefined) | 57.8% |
| CC(C)CN(Cc1ccccn1)Cc1ccccc1C(=O)O | -129.3% |
| O[C@@H]1CN(Cc2cc(Cl)cc3cccnc23)C[C@@H]1O | -71.8% |

| SMILES | Percent Effect |
| --- | --- |
| COCCCNC(=O)Cn1c(-c2cccc(Cl)c2)nc(C)cc1=O | -51.33% |
| COCC(C)NC(=O)CN1CCC(CO)CC1 (centres undefined) | -50.48% |
| O=C(NCc1cc[nH]n1)N1CCN(c2ncccn2)CC1 | -98.04% |
| Cl.c1cc(CNCc2ccnc(N3CCOCC3)c2)c2c(c1)OCO2 | -34.78% |
| COc1cc(N2C[C@H]3CCC[C@@H](CN(C)C4CC4)[C@H]3C2)ncn1.O=C(O)C(F)(F)F | -80.87% |
| CC[C@H]1CN2CC[C@H]1C[C@@H]2CNC(=O)NC1CCCCC1 | -27.77% |
| Cc1cccnc1[C@H](C)NC(=O)c1cccc(CC2CCNCC2)c1 | 7.759% |
| CCN1CCC2(CC1)CC(NCc1ccncc1)c1ccccc1O2.O=C(O)C(F)(F)F.O=C(O)C(F)(F)F.O=C(O)C(F)(F)F (centres undefined) | 77.69% |
| O=S(=O)(NCC(O)c1ccoc1)c1ccc(Br)s1 (centres undefined) | -179.3% |
| COCCN(Cc1sccc1C)C(=O)C1CCN(C(C)C)CC1 | 57.24% |
| CCn1nnc2c1C(COC)CN(C(=O)Cc1ccccn1)C2 (centres undefined) | -16.62% |
| c1cc(CNCc2ccnc(N3CCCC3)c2)c2c(c1)OCO2 | -28.94% |
| COc1cccc2c1OCC(Cc1cc(C(N)=O)ccn1)C2 (centres undefined) | -54.91% |
| Cc1csc2ncc(-c3ccnc(N4CCC[C@@H]4CO)n3)c(=O)n12 | -191.9% |
| CN(C)CCN(C)S(=O)(=O)Cc1ccc(Br)cc1 | 62.66% |
| c1ccc(CCN2CCN(c3ccc4nncn4n3)CC2)nc1 | -102.7% |
| COCC(=O)NC1CC2(CCN(CCN(C)C)CC2)c2ccccc21 (centres undefined) | -44.07% |
| Clc1ccc(C2(NCc3noc(C4CC4)n3)CCOCC2)cc1 | -1.957% |
| CN1CCC(N(Cc2ccncc2)Cc2nc3c(s2)CCCC3)CC1 | 7.357% |
| Cn1cccc1C(O)CNC(=O)COc1ccc(Cl)cc1Cl (centres undefined) | -33.74% |
| O=C(c1cccc(CO)n1)N1CCCC1c1nc2cc(F)ccc2[nH]1 (centres undefined) | -67.52% |
| CN(Cc1ccsc1)C(=O)CNC(=O)N1CCc2ccccc2C1 | -30.75% |
| Cc1noc(C)c1CS(=O)(=O)CC(=O)N(C)Cc1cccc(F)c1 | -32.62% |
| CC(C)C(=O)N1CCCC2(CCCN2CC2CCCC2)C1.O=C(O)C(F)(F)F (centres undefined) | 59.96% |
| Cn1ccnc1CCNC(=O)C1CCCN(Cc2cccc(F)c2)C1 (centres undefined) | 58.15% |
| O=C(O)C(F)(F)F.O=C(O)C(F)(F)F.c1ccc(CN2CCCC3(CCN(CC4CCCO4)CC3)C2)nc1 (centres undefined) | 10.98% |

| SMILES | Percent Effect |
| --- | --- |
| Oc1cccc(C2CN(c3nnc(C4CC4)s3)CCO2)c1 (centres undefined) | -92.75% |
| Cc1c(CNC2CCN(c3ccccc3OC(F)F)C2)cnn1C (centres undefined) | 69.48% |
| COC(=O)COn1c(SC)nc2ccccc2c1=O | -26.25% |
| Cn1ccnc1CN1CCC(F)(F)C2(CCN(c3cnccn3)C2)C1.O=C(O)C(F)(F)F (centres undefined) | -1.841% |
| CCn1cc(CN2CCC(c3[nH]ncc3S(C)(=O)=O)C2)cn1 (centres undefined) | -50.8% |
| CNC(=O)CCN1CCCC1c1ccccc1Br (centres undefined) | -26.77% |
| CN1CCC2(C=C(C(=O)N(C)C)c3ccccc32)CC1 | 59.58% |
| CCN(C)C[C@@H]1CN(S(=O)(=O)c2cccc(Cl)c2)C[C@@H]1CO | 74.38% |
| CC(C)Nc1nc(N2CCCC2)nc2c1CCN(S(C)(=O)=O)CC2.O=C(O)C(F)(F)F.O=C(O)C(F)(F)F | 51.48% |
| CCOc1cccc(C(C)NCc2c(C)nn(C)c2N(C)C)c1 (centres undefined) | -4.179% |
| CCOCCC(=O)Nc1ccnn1-c1ccc(Cl)cc1 | -25.55% |
| CC(C)N1CCCCC1CCn1cnc2cc(C(F)(F)F)ccc2c1=O (centres undefined) | -97.47% |
| CCOc1ccc(S(=O)(=O)N(CCOC)Cc2ccncc2)cc1F | -28.24% |
| O=C(CCc1ccco1)N1CCC(Oc2ccccc2)(C(=O)O)CC1 | -48.84% |
| CCCNCc1ccc(-c2cc(N)nc3[nH]ccc23)cc1 | 71.86% |
| O=C(Cc1ccccn1)N1CCc2ncnc(NC3CCC3)c2CC1.O=C(O)C(F)(F)F | -99.33% |
| CN(Cc1cc2cc(F)ccc2[nH]1)C(=O)C1CC(=O)N(C2CCCC2)C1 (centres undefined) | 12.79% |
| O=C(NCCc1nccs1)N1CCC(n2cccc2)CC1 | -128.4% |
| COc1ccc(C(NCc2cccc(C#N)c2)C(C)C)cc1 (centres undefined) | -12.81% |
| NC(=O)C1CCN(c2nccc(-c3c[nH]nc3C3CCCCC3)n2)CC1 | 12.3% |
| Brc1ccc(CN2CCC(NCc3ncc[nH]3)CC2)cc1 | 82.48% |
| OC1(CNCc2ccc(F)c(C(F)(F)F)c2)CCSCC1 | 54.72% |
| CC(C)N(C)Cc1cnc2n1CCN(CCc1ccccc1)C2.O=C(O)C(F)(F)F.O=C(O)C(F)(F)F | 0.4179% |
| Cc1nn(CCNS(=O)(=O)NCc2ccccc2)c(C)c1Cl | -125.5% |
| CCC[C@H]1CN(c2nc(CO)cs2)C[C@@H]1NC(=O)C1CCC1 | 1.552% |
| O=C(Nc1c(N2CCCC2)cccc1N1CCCC1)c1ccccn1 | -13.71% |

| SMILES | Percent Effect |
| --- | --- |
| C[C@@H]1CN(C(=O)C2CCS(=O)(=O)CC2)CC[C@@]1(O)C1CCOCC1 | 70.51% |
| Cc1cccc2nc(CN3CCCC(C)C3)cc(=O)n12 (centres undefined) | -16.65% |
| FC(F)(F)c1cccc(OC2CCN(Cc3ncc[nH]3)CC2)c1 | -24.7% |
| COCCN1CCCC(c2nccnc2Nc2nc(C)cs2)C1 (centres undefined) | -10.08% |
| CC1CCCCN1c1nc2c(c(=O)[nH]1)CCN(Cc1ccccc1F)C2 (centres undefined) | 13.92% |
| CC(C)(C)NC(=O)C1CCCCN1Cc1nccn1CC(F)(F)F (centres undefined) | -48.44% |
| CN1CCN(Cc2nnc(C3CCN(C(CO)CO)CC3)n2C)CC1 | -107% |
| CC(C)C(=O)N1CCC2(CN(CC3CCCC3)C2)C1.O=C(O)C(F)(F)F | -72.67% |
| CC(Nc1ccc(F)cc1)c1nnnn1-c1ccccc1 (centres undefined) | -147.9% |
| CC(=O)N1CCCN(C(=O)NCc2cc[nH]n2)CC1 | -10.61% |
| Cc1cccc(C2(NC(=O)CCN3C(=O)CCC3=O)CCCC2)c1 | -32.71% |
| CC1CN(C)CCN1C(=O)c1ccn(-c2ccc(F)cc2)n1 (centres undefined) | -53.04% |
| O=C(O)C(F)(F)F.O=C(c1cccs1)N1CCOCC2(C1)CN(c1cccnc1)C(=O)CO2 (centres undefined) | -98.48% |
| CN(C)CCN(Cc1cccnc1)C(=O)c1ccn(-c2ccccc2)n1 | 87.52% |
| CCCc1n[nH]c(C2CN(C(=O)CCn3ccccc3=O)CCO2)n1 (centres undefined) | -67.64% |
| Cc1nn(C)c(Oc2ccccc2)c1CNC1CCOc2ccccc21 (centres undefined) | -79.66% |
| CN1CCC(N2CCC(C(=O)N(C)C)CC2)CC1.O=C(O)C(F)(F)F.O=C(O)C(F)(F)F | -35.37% |
| CCS(=O)(=O)CC(=O)NCC1(c2c(F)cccc2F)CCCC1 | -98.46% |
| Cc1ccccc1CN1C[C@@H](CN(C)CCO)[C@@H](CO)C1 | 6.489% |
| CCCC1SCCN1C(=O)c1ccc(-n2ncc(C#N)c2N)cc1 (centres undefined) | -3.634% |
| CCC(=O)NCC(=O)NC(Cc1ccccc1)c1sccc1C (centres undefined) | 84.56% |
| Cc1[nH]c(=O)[nH]c(=O)c1CN1CCCC(CCc2c(F)cccc2F)C1 (centres undefined) | -50.25% |
| CCN1CCC2(CC1)CC(NC(=O)c1csnn1)c1ccccc1O2.O=C(O)C(F)(F)F (centres undefined) | -39.08% |
| CCc1ccccc1OCCN1CC[C@@]2(O)CCNC[C@H]2C1 | -93.81% |
| CC(C(=O)N1CCc2sccc2C1)N1CCCN(C2CC2)CC1 (centres undefined) | 19.49% |
| CCc1nnc2n1CCN(Cc1nc3c(F)cccc3[nH]1)C2 | -34.12% |
